# ChEMBL document CHEMBL2218924, “A broad activity screen in support of a chemogenomic map for kinase signalling research and drug discovery” (Biochem J, 2013)
# Experiments:
# [1] = biological target: T1, Serine/threonine-protein kinase TBK1 (Homo sapiens) (UniProt Q9UHD2); settings: at 10 µM
# T1 sequence (whole entry): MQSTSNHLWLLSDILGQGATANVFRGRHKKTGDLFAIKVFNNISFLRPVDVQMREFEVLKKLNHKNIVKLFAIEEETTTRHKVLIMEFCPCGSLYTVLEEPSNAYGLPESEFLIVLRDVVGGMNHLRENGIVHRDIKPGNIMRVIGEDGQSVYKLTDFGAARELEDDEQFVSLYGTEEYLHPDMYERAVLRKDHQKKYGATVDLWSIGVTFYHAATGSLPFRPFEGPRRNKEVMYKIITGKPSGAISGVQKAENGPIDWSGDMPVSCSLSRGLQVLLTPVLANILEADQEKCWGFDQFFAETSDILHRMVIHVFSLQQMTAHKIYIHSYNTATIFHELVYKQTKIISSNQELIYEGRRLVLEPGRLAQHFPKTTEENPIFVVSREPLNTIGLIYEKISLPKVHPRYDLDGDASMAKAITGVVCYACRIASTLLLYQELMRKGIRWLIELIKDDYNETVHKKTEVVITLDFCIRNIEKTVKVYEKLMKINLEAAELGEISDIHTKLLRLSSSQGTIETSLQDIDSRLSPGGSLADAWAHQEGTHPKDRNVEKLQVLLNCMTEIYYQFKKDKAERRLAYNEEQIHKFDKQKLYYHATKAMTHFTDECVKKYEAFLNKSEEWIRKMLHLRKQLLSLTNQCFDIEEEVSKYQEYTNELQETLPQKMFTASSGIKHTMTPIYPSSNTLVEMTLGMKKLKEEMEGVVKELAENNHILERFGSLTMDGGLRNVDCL
# [2] = biological target: T2, TGF-beta receptor type-1 (Homo sapiens) (UniProt P36897); settings: at 1 µM
# T2 sequence (whole entry): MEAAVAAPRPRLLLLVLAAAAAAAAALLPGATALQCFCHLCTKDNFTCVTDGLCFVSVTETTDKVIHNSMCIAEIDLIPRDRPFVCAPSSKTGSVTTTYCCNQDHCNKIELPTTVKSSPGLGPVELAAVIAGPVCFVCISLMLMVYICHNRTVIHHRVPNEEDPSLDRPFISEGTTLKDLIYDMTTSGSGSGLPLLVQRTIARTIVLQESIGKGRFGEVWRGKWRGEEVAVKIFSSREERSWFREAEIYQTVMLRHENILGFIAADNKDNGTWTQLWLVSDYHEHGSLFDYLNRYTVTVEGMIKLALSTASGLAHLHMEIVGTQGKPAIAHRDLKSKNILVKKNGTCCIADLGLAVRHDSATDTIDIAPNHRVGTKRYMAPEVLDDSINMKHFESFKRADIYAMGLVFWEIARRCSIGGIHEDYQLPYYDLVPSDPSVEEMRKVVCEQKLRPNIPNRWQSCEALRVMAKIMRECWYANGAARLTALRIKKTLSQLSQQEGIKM
# [3] = biological target: T2, TGF-beta receptor type-1 (Homo sapiens); settings: at 10 µM
# [4] = biological target: T3, Inhibitor of nuclear factor kappa-B kinase subunit alpha (Homo sapiens) (UniProt O15111); settings: at 1 µM
# T3 sequence (whole entry): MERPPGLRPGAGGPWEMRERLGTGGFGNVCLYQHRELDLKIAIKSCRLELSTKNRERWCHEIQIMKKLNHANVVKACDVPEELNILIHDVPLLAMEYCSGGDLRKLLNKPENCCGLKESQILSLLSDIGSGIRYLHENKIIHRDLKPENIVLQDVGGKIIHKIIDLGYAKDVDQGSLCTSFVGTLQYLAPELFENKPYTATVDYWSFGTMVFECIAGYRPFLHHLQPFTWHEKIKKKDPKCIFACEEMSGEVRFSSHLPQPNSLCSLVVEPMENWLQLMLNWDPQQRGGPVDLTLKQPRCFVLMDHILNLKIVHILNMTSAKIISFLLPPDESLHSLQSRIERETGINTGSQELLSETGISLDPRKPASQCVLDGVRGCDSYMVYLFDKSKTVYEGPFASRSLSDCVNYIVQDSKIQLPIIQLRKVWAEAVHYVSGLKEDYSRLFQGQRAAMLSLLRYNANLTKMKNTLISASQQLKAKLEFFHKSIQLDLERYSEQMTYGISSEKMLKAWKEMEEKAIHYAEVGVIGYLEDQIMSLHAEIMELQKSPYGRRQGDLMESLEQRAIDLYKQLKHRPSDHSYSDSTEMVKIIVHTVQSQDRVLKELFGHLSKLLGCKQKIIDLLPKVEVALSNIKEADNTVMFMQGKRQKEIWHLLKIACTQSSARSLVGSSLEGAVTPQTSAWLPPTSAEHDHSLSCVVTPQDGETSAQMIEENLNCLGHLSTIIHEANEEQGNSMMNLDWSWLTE
# [5] = biological target: T3, Inhibitor of nuclear factor kappa-B kinase subunit alpha (Homo sapiens); settings: at 10 µM
# [6] = biological target: T4, Inhibitor of nuclear factor kappa-B kinase subunit beta (Homo sapiens) (UniProt O14920); settings: at 1 µM
# T4 sequence (whole entry): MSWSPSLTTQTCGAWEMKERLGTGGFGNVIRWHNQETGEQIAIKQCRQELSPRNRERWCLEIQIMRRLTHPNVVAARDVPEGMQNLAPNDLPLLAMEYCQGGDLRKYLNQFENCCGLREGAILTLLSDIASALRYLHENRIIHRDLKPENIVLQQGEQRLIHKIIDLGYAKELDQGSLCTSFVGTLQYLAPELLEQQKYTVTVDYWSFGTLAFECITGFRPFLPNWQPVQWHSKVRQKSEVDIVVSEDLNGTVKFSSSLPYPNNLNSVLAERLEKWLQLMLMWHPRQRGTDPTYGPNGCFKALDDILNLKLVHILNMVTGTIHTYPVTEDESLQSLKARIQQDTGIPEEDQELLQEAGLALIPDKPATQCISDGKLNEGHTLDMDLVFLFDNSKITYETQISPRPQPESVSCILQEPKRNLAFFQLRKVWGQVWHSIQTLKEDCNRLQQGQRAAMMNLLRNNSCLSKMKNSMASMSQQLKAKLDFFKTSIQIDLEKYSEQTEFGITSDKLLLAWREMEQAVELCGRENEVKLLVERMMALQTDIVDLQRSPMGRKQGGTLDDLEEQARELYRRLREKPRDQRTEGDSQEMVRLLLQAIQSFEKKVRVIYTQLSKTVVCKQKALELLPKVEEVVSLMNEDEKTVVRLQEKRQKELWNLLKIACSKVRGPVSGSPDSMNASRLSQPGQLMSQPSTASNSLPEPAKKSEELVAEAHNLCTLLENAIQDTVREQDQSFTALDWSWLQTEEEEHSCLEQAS
# [7] = biological target: T4, Inhibitor of nuclear factor kappa-B kinase subunit beta (Homo sapiens); settings: at 10 µM
# [8] = biological target: Interleukin-1 receptor-associated kinase 1 (Homo sapiens) (UniProt P51617); settings: at 1 µM
# Chain of Interleukin-1 receptor-associated kinase 1 (Homo sapiens) (P51617 whole entry, looked up): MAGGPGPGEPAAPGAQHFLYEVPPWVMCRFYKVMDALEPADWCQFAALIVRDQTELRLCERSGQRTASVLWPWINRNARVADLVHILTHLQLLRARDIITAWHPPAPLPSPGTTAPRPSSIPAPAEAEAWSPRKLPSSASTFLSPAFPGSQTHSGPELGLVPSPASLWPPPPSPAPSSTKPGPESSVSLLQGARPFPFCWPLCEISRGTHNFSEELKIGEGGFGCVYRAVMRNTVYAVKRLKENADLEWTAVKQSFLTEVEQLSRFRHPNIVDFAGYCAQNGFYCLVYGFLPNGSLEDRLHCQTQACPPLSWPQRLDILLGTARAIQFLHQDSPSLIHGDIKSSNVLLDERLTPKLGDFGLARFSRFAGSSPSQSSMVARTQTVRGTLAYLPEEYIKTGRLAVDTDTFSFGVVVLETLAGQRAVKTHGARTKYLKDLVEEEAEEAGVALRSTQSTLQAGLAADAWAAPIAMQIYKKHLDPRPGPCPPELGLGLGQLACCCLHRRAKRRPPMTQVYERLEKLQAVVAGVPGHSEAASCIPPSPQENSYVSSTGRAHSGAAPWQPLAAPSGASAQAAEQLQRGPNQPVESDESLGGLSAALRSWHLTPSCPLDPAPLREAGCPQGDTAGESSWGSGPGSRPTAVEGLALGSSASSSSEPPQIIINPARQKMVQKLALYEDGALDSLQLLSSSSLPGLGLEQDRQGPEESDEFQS
# [9] = biological target: Interleukin-1 receptor-associated kinase 1 (Homo sapiens) (UniProt P51617); settings: at 10 µM
# [10] = biological target: T5, Interleukin-1 receptor-associated kinase 4 (Homo sapiens) (UniProt Q9NWZ3); settings: at 1 µM
# T5 sequence (whole entry): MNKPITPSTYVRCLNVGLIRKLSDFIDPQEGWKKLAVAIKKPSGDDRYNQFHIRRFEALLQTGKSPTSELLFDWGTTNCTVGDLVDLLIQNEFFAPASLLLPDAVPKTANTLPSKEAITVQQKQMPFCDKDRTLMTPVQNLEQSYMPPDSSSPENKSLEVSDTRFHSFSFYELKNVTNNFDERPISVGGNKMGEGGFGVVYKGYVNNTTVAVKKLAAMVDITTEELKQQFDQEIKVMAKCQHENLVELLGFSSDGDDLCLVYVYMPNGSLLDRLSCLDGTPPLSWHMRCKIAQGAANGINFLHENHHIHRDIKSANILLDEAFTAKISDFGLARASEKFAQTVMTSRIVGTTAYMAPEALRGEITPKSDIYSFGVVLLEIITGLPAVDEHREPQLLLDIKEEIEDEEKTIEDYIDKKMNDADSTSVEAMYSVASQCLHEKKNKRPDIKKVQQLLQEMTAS
# [11] = biological target: T5, Interleukin-1 receptor-associated kinase 4 (Homo sapiens); settings: at 10 µM
# [12] = biological target: Insulin receptor-related protein (Homo sapiens) (UniProt P14616); settings: at 1 µM
# Chain of Insulin receptor-related protein (Homo sapiens) (P14616 27-742 limits assumed): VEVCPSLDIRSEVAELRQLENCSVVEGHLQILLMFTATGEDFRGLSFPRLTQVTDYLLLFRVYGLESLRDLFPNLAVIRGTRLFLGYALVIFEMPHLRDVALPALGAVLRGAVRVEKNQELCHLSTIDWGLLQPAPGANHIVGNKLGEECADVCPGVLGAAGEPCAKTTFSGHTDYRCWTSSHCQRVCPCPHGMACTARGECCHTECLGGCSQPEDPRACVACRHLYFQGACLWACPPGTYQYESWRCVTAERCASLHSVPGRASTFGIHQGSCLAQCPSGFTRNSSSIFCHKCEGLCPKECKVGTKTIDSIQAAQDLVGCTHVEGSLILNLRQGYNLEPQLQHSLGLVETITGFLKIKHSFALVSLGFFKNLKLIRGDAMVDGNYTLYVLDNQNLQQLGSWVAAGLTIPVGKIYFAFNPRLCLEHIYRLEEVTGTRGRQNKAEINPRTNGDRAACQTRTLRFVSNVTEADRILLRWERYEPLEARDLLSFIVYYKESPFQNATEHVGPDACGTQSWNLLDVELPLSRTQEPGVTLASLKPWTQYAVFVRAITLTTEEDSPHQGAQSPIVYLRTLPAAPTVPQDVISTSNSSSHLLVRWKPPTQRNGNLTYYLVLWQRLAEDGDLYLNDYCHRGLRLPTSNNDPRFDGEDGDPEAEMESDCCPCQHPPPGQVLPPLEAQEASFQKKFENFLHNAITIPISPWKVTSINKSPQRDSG
# Chain of Insulin receptor-related protein (Homo sapiens) (P14616 747-1297 limits assumed): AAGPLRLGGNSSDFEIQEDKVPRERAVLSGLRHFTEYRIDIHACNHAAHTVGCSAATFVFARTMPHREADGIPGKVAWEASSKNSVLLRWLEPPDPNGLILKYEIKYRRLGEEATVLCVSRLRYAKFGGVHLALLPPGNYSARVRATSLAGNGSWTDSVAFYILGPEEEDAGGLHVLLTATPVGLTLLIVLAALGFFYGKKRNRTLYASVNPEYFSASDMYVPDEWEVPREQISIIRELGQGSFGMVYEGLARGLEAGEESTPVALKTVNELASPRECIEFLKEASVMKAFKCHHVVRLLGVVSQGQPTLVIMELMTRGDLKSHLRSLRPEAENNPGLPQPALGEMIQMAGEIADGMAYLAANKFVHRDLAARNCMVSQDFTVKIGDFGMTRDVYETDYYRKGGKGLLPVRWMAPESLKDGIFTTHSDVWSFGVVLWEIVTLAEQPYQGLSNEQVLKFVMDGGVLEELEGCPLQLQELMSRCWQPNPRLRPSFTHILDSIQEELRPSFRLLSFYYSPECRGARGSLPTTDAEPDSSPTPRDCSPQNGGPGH
# [13] = biological target: Insulin receptor-related protein (Homo sapiens) (UniProt P14616); settings: at 10 µM
# [14] = biological target: T6, Tyrosine-protein kinase ITK/TSK (Homo sapiens) (UniProt Q08881); settings: at 1 µM
# T6 sequence (whole entry): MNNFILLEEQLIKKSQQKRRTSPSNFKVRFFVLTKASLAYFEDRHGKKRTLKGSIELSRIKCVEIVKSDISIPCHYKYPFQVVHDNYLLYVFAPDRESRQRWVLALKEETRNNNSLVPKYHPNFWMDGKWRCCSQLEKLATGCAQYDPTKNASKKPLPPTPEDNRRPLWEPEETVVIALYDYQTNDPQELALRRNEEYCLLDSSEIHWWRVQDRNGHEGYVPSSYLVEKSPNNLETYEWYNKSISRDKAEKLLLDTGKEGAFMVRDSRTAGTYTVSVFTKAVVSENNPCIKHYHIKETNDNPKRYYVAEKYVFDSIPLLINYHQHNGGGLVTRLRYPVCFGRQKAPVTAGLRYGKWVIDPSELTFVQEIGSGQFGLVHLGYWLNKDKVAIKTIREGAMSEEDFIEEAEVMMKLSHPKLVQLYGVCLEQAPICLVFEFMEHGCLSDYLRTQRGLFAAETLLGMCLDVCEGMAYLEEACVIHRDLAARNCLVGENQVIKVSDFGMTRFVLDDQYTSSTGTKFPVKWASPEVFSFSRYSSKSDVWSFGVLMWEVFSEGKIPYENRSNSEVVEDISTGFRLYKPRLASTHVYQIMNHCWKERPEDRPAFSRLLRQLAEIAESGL
# [15] = biological target: Insulin receptor (Homo sapiens) (UniProt P06213); settings: at 1 µM
# Chain of Insulin receptor (Homo sapiens) (P06213 28-758 limits assumed): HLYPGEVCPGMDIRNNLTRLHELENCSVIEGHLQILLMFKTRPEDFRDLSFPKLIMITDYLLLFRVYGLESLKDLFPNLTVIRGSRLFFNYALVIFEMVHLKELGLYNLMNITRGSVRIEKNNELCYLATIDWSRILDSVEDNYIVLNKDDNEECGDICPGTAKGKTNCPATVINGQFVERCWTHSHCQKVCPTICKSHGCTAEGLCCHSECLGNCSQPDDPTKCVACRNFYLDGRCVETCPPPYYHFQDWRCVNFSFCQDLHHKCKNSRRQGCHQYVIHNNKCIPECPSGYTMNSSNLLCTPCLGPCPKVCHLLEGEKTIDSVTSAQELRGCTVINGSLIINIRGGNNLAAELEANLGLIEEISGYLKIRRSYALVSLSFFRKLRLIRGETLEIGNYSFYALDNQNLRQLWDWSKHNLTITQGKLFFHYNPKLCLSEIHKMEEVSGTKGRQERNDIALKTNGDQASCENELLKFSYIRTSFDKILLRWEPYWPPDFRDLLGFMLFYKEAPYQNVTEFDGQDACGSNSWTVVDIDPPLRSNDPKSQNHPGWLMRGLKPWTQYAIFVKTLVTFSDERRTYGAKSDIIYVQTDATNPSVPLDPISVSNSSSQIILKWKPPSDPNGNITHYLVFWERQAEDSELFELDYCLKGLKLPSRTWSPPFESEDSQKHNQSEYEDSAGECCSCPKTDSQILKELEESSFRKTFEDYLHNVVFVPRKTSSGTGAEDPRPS
# Chain of Insulin receptor (Homo sapiens) (P06213 763-1382 limits assumed): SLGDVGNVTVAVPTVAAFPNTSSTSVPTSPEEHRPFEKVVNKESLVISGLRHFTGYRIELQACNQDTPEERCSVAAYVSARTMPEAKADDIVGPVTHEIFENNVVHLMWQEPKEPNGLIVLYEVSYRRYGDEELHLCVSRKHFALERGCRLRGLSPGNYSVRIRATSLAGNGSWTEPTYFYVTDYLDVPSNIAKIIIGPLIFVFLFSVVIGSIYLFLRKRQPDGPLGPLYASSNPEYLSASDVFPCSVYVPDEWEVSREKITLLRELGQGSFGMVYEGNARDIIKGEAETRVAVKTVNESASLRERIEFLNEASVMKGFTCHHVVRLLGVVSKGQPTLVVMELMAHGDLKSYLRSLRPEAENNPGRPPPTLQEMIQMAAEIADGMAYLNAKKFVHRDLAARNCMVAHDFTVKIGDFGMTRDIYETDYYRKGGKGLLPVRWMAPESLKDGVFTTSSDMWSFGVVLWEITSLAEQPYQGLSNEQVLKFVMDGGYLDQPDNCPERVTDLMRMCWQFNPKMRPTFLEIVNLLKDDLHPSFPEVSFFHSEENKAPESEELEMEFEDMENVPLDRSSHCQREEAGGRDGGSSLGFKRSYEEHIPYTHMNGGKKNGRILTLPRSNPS
# [16] = biological target: Insulin receptor (Homo sapiens) (UniProt P06213); settings: at 10 µM
# [17] = biological target: Insulin receptor (Homo sapiens) (UniProt P06213); settings: at 1 µM; remark: listed apart in the source
# [18] = biological target: Insulin receptor (Homo sapiens) (UniProt P06213); settings: at 10 µM; remark: listed apart in the source
# [19] = biological target: Insulin-like growth factor 1 receptor (Homo sapiens) (UniProt P08069); settings: at 1 µM
# Chain of Insulin-like growth factor 1 receptor (Homo sapiens) (P08069 31-736 limits assumed): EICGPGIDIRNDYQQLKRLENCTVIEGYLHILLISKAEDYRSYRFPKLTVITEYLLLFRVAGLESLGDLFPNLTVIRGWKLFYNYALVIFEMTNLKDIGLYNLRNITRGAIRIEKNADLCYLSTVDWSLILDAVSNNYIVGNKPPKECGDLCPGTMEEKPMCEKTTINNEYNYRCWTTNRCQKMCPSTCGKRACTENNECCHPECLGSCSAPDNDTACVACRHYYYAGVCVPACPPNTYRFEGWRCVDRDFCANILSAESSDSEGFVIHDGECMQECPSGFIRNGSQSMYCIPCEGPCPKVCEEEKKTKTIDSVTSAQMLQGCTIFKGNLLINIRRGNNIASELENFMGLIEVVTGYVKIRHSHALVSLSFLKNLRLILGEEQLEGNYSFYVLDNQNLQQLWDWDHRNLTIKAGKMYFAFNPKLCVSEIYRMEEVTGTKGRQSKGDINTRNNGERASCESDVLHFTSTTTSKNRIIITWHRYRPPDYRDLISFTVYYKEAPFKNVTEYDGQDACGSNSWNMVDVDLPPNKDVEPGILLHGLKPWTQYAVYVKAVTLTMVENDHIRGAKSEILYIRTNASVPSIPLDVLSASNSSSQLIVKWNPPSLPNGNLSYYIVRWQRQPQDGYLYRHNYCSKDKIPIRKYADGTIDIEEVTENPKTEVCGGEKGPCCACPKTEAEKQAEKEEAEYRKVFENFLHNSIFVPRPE
# Chain of Insulin-like growth factor 1 receptor (Homo sapiens) (P08069 741-1367 limits assumed): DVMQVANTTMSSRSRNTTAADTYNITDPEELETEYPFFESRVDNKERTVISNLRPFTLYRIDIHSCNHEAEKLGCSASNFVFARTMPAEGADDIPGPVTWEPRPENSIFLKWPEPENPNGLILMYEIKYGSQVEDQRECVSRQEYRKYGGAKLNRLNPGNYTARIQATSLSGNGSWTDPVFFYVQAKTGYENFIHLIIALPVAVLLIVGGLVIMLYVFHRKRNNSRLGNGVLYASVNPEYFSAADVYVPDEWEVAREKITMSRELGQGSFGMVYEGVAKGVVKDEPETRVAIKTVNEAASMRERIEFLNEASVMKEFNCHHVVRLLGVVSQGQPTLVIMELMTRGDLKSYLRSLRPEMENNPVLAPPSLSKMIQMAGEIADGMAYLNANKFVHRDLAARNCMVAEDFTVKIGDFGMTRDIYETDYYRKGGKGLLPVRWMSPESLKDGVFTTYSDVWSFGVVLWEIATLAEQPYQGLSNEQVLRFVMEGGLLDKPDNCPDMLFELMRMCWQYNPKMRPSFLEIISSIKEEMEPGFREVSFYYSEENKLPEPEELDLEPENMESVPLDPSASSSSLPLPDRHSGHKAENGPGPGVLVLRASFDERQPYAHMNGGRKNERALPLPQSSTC
# [20] = biological target: Insulin-like growth factor 1 receptor (Homo sapiens) (UniProt P08069); settings: at 10 µM
SMILES,residual activity [1] [%],residual activity [2] [%],residual activity [3] [%],residual activity [4] [%],residual activity [5] [%],residual activity [6] [%],residual activity [7] [%],residual activity [8] [%],residual activity [9] [%],residual activity [10] [%],residual activity [11] [%],residual activity [12] [%],residual activity [13] [%],residual activity [14] [%],residual activity [15] [%],residual activity [16] [%],residual activity [17] [%],residual activity [18] [%],residual activity [19] [%],residual activity [20] [%]
Cn1c2ccccc2c2c3c(c4c5ccccc5n(CCC#N)c4c21)CNC3=O,9,69,63,48,19,72,63,47,44,-1,4,69,53,4,,,,,,
O=C1Nc2ccc(Cl)cc2/C1=C/c1cc(Cl)c(O)c(Cl)c1,38,79,42,,88,100,67,84,81,75,51,111,74,,96,63,95,57,,
CC(C)(C)n1nc(Cc2cccc3ccccc23)c2c(N)ncnc21,67,78,57,99,128,104,92,90,77,105,81,124,78,107,98,65,95,63,100,73
CN(C)S(=O)(=O)c1ccc2c(c1)/C(=C/c1cc3c([nH]1)CCCC3)C(=O)N2,60,88,91,,,100,63,9,0,19,17,85,77,23,93,88,,95,93,
O=C(c1ccccc1)c1ccc(N2CCOCC2)cc1O,77,95,99,,,,,,89,117,93,131,75,,,,,,,93
O=c1cc(N2CCNCC2)oc2c(-c3ccccc3)cccc12,54,91,85,,,99,82,92,76,93,96,,70,83,,94,,,,97
Nc1n[nH]c2nc3ccccc3nc12,63,91,82,93,69,122,90,98,98,93,67,122,86,,,,,,,
COc1cc2ncnc(Nc3cccc(Cl)c3)c2cc1OC,59,100,103,,,,,84,35,64,5,105,102,100,110,,,,115,
O=c1cc(N2CCOCC2)oc2c1ccc1ccccc12,71,89,88,,,96,94,83,88,96,88,,98,96,108,91,103,97,,
CCCCc1c(-c2ccc(O)cc2)[nH]c2nccnc12,35,91,46,90,81,,,52,53,71,26,,,93,,,,,65,66
CC(C)[C@H](CO)Nc1nc(Nc2cc(N)cc(Cl)c2)c2ncn(C(C)C)c2n1,43,98,91,,,,88,94,49,39,7,,,,90,50,55,6,75,17
COc1ccc(COc2ccc(Cc3cnc(N)nc3N)cc2OC)cc1,58,79,77,,,109,,76,67,,,137,82,100,,,,,,
CC(C)N(CCC(=O)c1ccc2ccccc2c1)Cc1ccccc1,51,76,74,,,,,83,77,,,131,82,,,,,,,
